This is part of a sample that, as a whole, favours compounds with a hit. Of some 83,000 tested, about 20% had one in any assay.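 Cells were grown in 96-well plates and exposed to the test compound at a single concentration for 48 hours; results are reported as percent growth, with values below 10 considered active.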 Values without a mark were called inactive. Active and inactive are the calls of the source.
The compounds below were run on COLO 205 colon (assay: NCI-60 one-dose screen, 48 h (100 = growth as untreated, 0 = no growth, -100 = all killed)). Conditions: 10 µM.
Description: Cells are grown in 96 well plates and exposed to the test compound for 48 hours. Compounds are tested at a single concentration, which is 10^-5 M for most compounds. The reported endpoint is percent growth (GI% or GIPRCNT), where numbers from 0 - 100% represent growth inhibition, and numbers from -100% - 0 represent cell death. For example, a value of 40 represents 60% growth inhibition. A value of 0 means no net growth occurred over the course of the experiment. A value of -40 indicates 40% of cells at the beginning of the experiment died by the end of the experiment. A value of -100 means all cells are dead at the end of the experiment.
NCI-60 Human Tumor Cell Lines Screen was performed using the standard one-dose NCI protocol, which is described in more detail at https://dtp.cancer.gov/discovery_development/nci-60/default.htm.
Compounds with GIPRCNT values below 10 were considered active. Activity score was based on GIPRCNT using the following formula: […]
Score is 0 for GIPRCNT values of 100 or above, 50 for GIPRCNT values of 0, and 100 for GIPRCNT values of -100.

Structure (SMILES)	growth
Cc1ccc(NCCN(C)CC(C)O)c2c(=O)c3ccccc3sc12 (stereo not given)	-43.3% (active)
CN(C)CCCOc1cccc(NC2=C(Cl)C(=O)C(Nc3cccc(OCCCN(C)C)c3)=C(Cl)C2=O)c1	-79.7% (active)
CCOc1ccccc1/C=N\N=C\c1ccccc1O	108%
O=C(Nc1nc(-c2ccccc2)nc2c1sc(=S)n2-c1ccccc1)C(F)(F)F	115%
COc1ccc(-c2nn(-c3cccc(Cl)c3)cc2-c2c(C#N)c(=O)n3[nH]c(-c4ccc(C)cc4)nc3c2C#N)cc1	15.9%
C[C@H]1[C@H](OC(=O)CCC(=O)O)O[C@@H]2O[C@]3(C)CC[C@H]4[C@H](C)CC[C@@H]1[C@@]24OO3	-5.69% (active)
Nc1c(Br)cc(Br)c2c1[nH]c(=O)c1ccccc12	86.5%
C[N+]1(CCCCC[N+]2(C)CCCC2)CCCC1	122%
CC(C)(C)c1ccc(S(=O)(=O)N[C@H]2CC[C@H]3[C@@H]4CCc5cc(O)ccc5[C@H]4CC[C@]23C)cc1	8.52% (active)
O=C(CCCNC(=O)c1nc(-c2ccccc2)n(-c2ccccc2)n1)NO	109%
CNC(=O)c1cc(Oc2ccc3c(c2)sc2nc(-c4ccc(NC(=O)Nc5ccc(Cl)c(C(F)(F)F)c5)cc4)cn23)ccn1	89.6%
C1CN(CC2CCC(CN3CCOCC3)O2)CCO1 (stereo not given)	60.8%
Clc1nc2ccccc2cc1Cn1nnc(Cc2ccccc2)n1	82.7%
COc1ccc(/C(C#N)=C/c2ccccc2OC)cc1	14.2%
CC(C)c1cc(N=O)cc(C(C)C)c1O	112%
CCOC(=O)c1sc2ncnc(Nc3ccc(NC(=O)Nc4ccc(Cl)cc4)cc3)c2c1C	53%
CN(C)CCOc1cccc(NC2=C(Cl)C(=O)C(Nc3cccc(OCCN(C)C)c3)=C(Cl)C2=O)c1	-82.9% (active)
Cc1ccc(N=Nc2ccccc2)cc1	106%
Cc1cc(Br)nnc1Br	100%
CCCCN(CCCC)C(=O)[C@H](CC)[C@@H]1CC[C@@H](C)[C@@H]([C@H](C)[C@@H](O)[C@@H](C)C(=O)[C@H](CC)C2O[C@]3(C=CC(=O)[C@]4(CC[C@@](C)([C@H]5CC[C@](O)(CC)[C@H](C)O5)O4)O3)[C@H](C)C[C@@H]2C)O1 (stereo not given in full)	21.3%

Structure (SMILES)	growth
CCOC(=O)c1cc(C(=O)c2ccc(OC)c(OC)c2)n2ccncc12	115%
CCOC(=O)N/N=C/c1ccc(OC)c(OC)c1	117%
O=C(CCCSc1nc(-c2ccc(Cl)cc2)cc(-c2ccc(Cl)cc2)n1)NO	9.44% (active)
Cc1nn(-c2ccc(-c3ccc(OC(F)(F)F)cc3)cc2)c2nc(Cc3ccccc3)nc(N)c12	65.2%
CCCCCCCCCCCC[n+]1c(C)cc(N)c2ccccc21	-66.7% (active)
Cc1ccc(S(=O)(=O)N/N=C2\CCCc3ccccc32)cc1	115%
CC(=O)[C@H]1CC[C@]2(C)[C@@H]1CC[C@@H]1[C@@]3(C)CC(CCC#N)(CCC#N)C(=O)C(C)(C)[C@@H]3CC[C@]12C	106%
CCCc1nc(C(C)(C)O)c(C(=O)O)n1Cc1ccc(-c2ccccc2-c2nn[nH]n2)cc1	111%
Nc1ccc(-c2cccs2)cc1NC(=O)c1ccc(CCCC(=O)Nc2ccc(C3CC3N)cc2)cc1 (stereo not given)	73.9%
C=CCSC(CC)(CC)C(=O)NC	120%
O=S(=O)(O)c1ccc(Cl)cc1	109%
Nc1nc(-c2ccc(Cl)cc2)cc(-c2cc3ccccc3oc2=O)n1	100%
CCCCc1oc2ccccc2c1C(=O)c1cc(I)c(OCCN(CC)CC)c(I)c1	-79.8% (active)
O=C(CN1CCN(C(=O)c2ccccc2)CC1)Nc1ccccc1SCc1ccccc1	82.3%
C=C(C)[C@@H]1CC[C@]2(COCCC#N)CC[C@]3(C)[C@H](CC[C@@H]4[C@@]5(C)Cc6c([nH]c7ccccc67)C(C)(C)[C@@H]5CC[C@]43C)[C@@H]12	-42.8% (active)
Cc1cc(Cl)ccc1Nc1nc(C(F)(F)F)ccc1C(=O)N/N=C/c1c(Cl)cccc1Cl	-52.8% (active)
COc1cc2c3c(n(C4CCN(C)CC4)c(=O)c2cc1OC)-c1cc2c(cc1C3=O)OCO2	59.5%
COC(=O)c1c[nH]c2cc(OC(C)C)c(OC(C)C)cc2c1=O	108%
Nc1ncnc2c1ncn2C1(CO)OCC(O)C(O)C1O (stereo not given)	113%
Cc1cc(C)nc(NS(=O)(=O)c2ccc(Nc3nc4nc(NCc5ccccc5)nc(-c5ccc(O)cc5)c4c(=O)[nH]3)cc2)n1	35.3%
